# SARS PLpro yeast – qHTS of Yeast-based Assay for SARS-CoV PLP | S. cerevisiae expressing SARS-CoV PLpro, growth rescue | Potency, µM (doses to about 32.9 µM), for inactives: at the top dose activity, positive = growth rescue, actives largely listed as activators | 330,000 compounds, 0.19% hits | AID 485353, 2010; calls by dose curve; also: 0% is about no effect; nearly all actives have a fitted effect of over 55% in size
# Pf growth 48h – Primary qHTS for delayed death inhibitors of the malarial parasite plastid, 48 hour incubation. P. falciparum luciferase growth in erythrocytes, 48 h. Potency, µM (highest dose often 28.7 µM), inactives show at the highest dose activity change, negative = inhibition, hits mostly inhibitors. 310,000 compounds, 5.9% hits. AID 504832, 2011; also: % is scaled to controls: 0 for no effect and ±100 for the full control effect
#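 Erythrocytes infected with P. falciparum carrying an integrated firefly luciferase reporter (2% hematocrit, 0.1% parasitemia final) were exposed to compounds in RPMI 1640 with 0.5% Albumax at 37 C, 5% CO2. Growth inhibition was scored as reduced luminescence.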
# Pf growth 96h – Primary qHTS for delayed death inhibitors of the malarial parasite plastid, 96 hour incubation | 320,000 compounds, 6.9% hits | Potency, µM (top dose mostly 28.7 µM), without a hit: top-dose activity change, negative = inhibition, actives largely listed as inhibitors | P. falciparum luciferase reporter growth, 96 h; also: % is scaled to controls: 0 for no effect and ±100 for the full control effect
#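 Plates of compound plus infected erythrocytes (2% hematocrit, 0.05% parasitemia final) incubate 96 hours, 37 C, 5% CO2. Detection reagent added; reduced luminescence from the parasites' luciferase reporter flags inhibition.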
# HCV inh – qHTS Assay for Inhibitors of Hepatitis C Virus (HCV) | Potency, µM (highest dose often 41.8 µM), for inactives: top-dose activity change, negative = inhibition, hits mostly inhibitors | Huh7.5.1 HCVcc-Cre infection, luciferase reporter, 44 h | 340,000 compounds, 3.4% hits; also: % is scaled to controls: 0 for no effect and ±100 for the full control effect
#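 Whole-lifecycle infectious HCVcc-Cre system; cells 1,000/well, compound then virus (~0.5 moi) added 4 h after plating, 44 h culture. Luciferase read 15 sec following 15 min substrate incubation, room temp.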
# NS1 function inh – qHTS Assay for Inhibitors of Influenza NS1 Protein Function; 270,000 compounds, 0.4% hits; Potency, µM (highest dose often 46.1 µM), for inactives: at the highest dose activity, positive = more growth; calls by dose curve; also: actives are rising curves; nearly all actives have a fitted effect of over 50% in size
#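 Growth recovery, yeast-based: influenza A NS1 expressed in S. cerevisiae causes slow growth, and suppressors are detected by OD600. The parent strain without NS1 is used as positive control.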
# AMA1 RON2 block – qHTS for Inhibitors of AMA1-RON; Towards Development of Antimalarial Drug Lead: Primary Screen | Plasmodium falciparum AMA1 (3D7) - RON2 peptide interaction | AlphaScreen AMA1-biotinylated RON2 peptide binding | Potency, µM (highest dose often 58.2 µM), inactives show at the top dose activity change, negative = inhibition, actives largely listed as inhibitors | 360,000 compounds, 0.2% hits;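 also: 0% = vehicle wells and -100% = peptide control; nearly all actives have a fitted effect of over 45% in size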
#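 AMA1 (3D7) with his tag at 25 nM final met compounds first, then biotinylated RON2 peptide at 25 nM; detection used donor plus acceptor beads, 10 µg/mL apiece, read by AlphaScreen after 30 min at room temperature.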
# The depositor's hits bear a star; ? = inconclusive; nt = not tested or not shown; [ ] = dose if it differs, or a comment. An excerpt weighted towards active compounds, which were near 12% of everything screened. Unless noted, calls follow the shape of the dose curve; as a rule, active = well fitted curve in the direction sought with a large enough effect; inconclusive = small, poorly fitted or top-dose-only effect, or another doubt; inactive = no such curve, though single readings can be large; an effect the other way counts as inactive or inconclusive. Potency is read from the fitted curve at half-maximal effect.
SMILES,SARS PLpro yeast,Pf growth 48h,Pf growth 96h,HCV inh,NS1 function inh,AMA1 RON2 block
CC(C)=CCCC(C)CN1CCC(N2CCC(C(=O)NC(C)C)CC2)CC1 (stereo unspecified),20.1%,5.22µM*,?,2.82µM*,0.6%,22.3%
COc1cc(C2C(C#N)=C(N)OC3=C2C(=O)CC(C)(C)C3)ccc1OCCN1CCOCC1 (stereo unspecified),0.0%,15.8%,56.4%,-4.9%,4.2%,-14.9%
Cc1c(O)c(CN2CCCC2)cc2c3c(c(=O)oc12)CCC3,-11.6%,3.29µM*,?,?,11.2%,0.9%
Cc1cc(C(=O)CSc2nnc(NCc3ccccc3)s2)c(C)n1C,2.0%,?,52.7%,?,-68.3%,-12.4%
CC(C)CNC(=S)N1CCC(C(=O)c2ccc3c(c2)OCCO3)CC1,-1.5%,-8.8%,36.6%,?,-5.6%,-1.2%
O=C(COc1ccccc1Cl)Nc1nc(-c2ccncc2)cs1,-8.1%,nt,nt,22.4µM*,nt,-1.8%
FC(F)(F)c1cc(NC(=S)N2c3ccccc3-n3cccc3[C@H]2c2cccnc2)cc(C(F)(F)F)c1,nt,nt,nt,nt,-15.9%,nt
F[Si-2](F)(F)(F)(F)F,nt,-15.5%,-14.4%,nt,nt,nt
O=C(CN1CCC(n2nnc3cc(C(F)(F)F)ccc32)CC1)Nc1ccc2c(c1)OCCO2,2.8%,11.7µM*,11.1%,?,-26.0%,16.6%
CCOC(=O)c1ccc(N2C(=O)c3n[nH]c(C)c3C2c2ccc(OC)cc2)cc1 (stereo unspecified),0.7%,?,?,-19.3%,-64.5%,0.0%
O=C(Nc1cccnc1)C1CC(=O)N(c2ccc(F)cc2)C1 (stereo unspecified),0.9%,10.4%,12.9%,6.2%,22.1%,-12.9%
COc1cccc(CNC(=O)N[C@@H](C)C(=O)O)c1,0.3%,66.3%,0.0%,-1.7%,-1.2%,5.3%
CCOC(=O)c1cccc(-n2c(C)nc3ccccc3c2=O)c1,-7.5%,17.6%,9.28µM*,7.1%,-6.2%,1.8%
COc1ccc2nc(NC(=O)CCn3cccc3)sc2c1,10.4%,55.0%,19.8%,5.8%,-0.5%,-7.8%
O=C(Cc1ccccc1)Nc1ccccc1C(=O)NCC1CCCO1 (stereo unspecified),2.7%,-7.8%,13.1µM*,19.3%,4.7%,-6.9%
COc1ccc2[nH]cc(CCNC(=O)COc3cc(C)cc4oc(=O)cc(C)c34)c2c1,0.3%,?,?,-57.5%,-2.5%,0.0%
CCOC(=O)C1=C(O)/C(=C/c2cn(CC(=O)N3CCCC3)c3ccccc23)SC1=Nc1ccccc1,4.2%,4.65µM*,3.29µM*,11.2µM*,22.6%,-2.6%
Cc1cccc(-n2ncc3c(NCc4ccccc4)ncnc32)c1,-21.6%,47.2%,-3.9%,?,-21.3%,6.5%
Cc1ccccc1Oc1cc(NC(=O)CCCn2nc(C)c([N+](=O)[O-])c2C)cc([N+](=O)[O-])c1,-8.9%,?,14.7µM*,?,4.3%,-7.5%
COc1cccc(CNC(=O)c2cccc(S(=O)(=O)N3CCN(Cc4ccccc4)CC3)c2)c1,nt,nt,nt,-12.2%,nt,7.9%[11.6 µM]
CCCCOc1ccc(C(=O)NCC(=O)NCCOc2ccccc2OC)cc1,2.5%[6.58 µM],-7.6%,-3.5%,12.6µM*,nt,-5.3%
CC1CC(C)CN(C(=O)CCCn2c(=O)c3cccn3c3cccnc32)C1 (stereo unspecified),-1.9%,?,11.7µM*,-15.8%,-0.7%,-5.1%
CC(C)Sc1nc2c(c(=O)[nH]c(=O)n2C)n1CCc1ccccc1,1.6%,nt,?,8.0%,-6.4%,2.1%
COCCCn1c(=O)c2sccc2n2c(CCCC(=O)NCc3ccc(OC)cc3)nnc12,2.9%,-6.3%,?,11.2%,5.0%,5.4%
COc1cc(NCc2ccccc2O)c2ncccc2c1,-2.7%,?,?,-20.7%,?,22.3%
SMILES,SARS PLpro yeast,Pf growth 48h,Pf growth 96h,HCV inh,NS1 function inh,AMA1 RON2 block
CC(=O)O[C@]1(C(C)=O)CC[C@H]2[C@@H]3C=CC4=CC(=O)C=C[C@]4(C)[C@H]3CC[C@@]21C,0.9%,11.7µM*,4.65µM*,-3.5%,-2.7%,-7.6%
CCOC(=O)CSc1cc(=O)n(CC)c2ccccc12,1.1%,9.1%,10.4µM*,-7.8%,-23.3%,4.5%
COC(=O)[C@@]1(Cc2ccccc2)[C@@H]2C(=CC(=O)[C@H]2CC(=O)C(=O)N(C)C)CN1C(=O)c1ccccc1,6.4%,?,10.4µM*,?,-6.0%,-1.5%
CC(C)(C)C(=O)COC(=O)c1cc(-c2cccnc2)nc2ccccc12,-6.0%,?,?,-0.8%,nt,0.7%
C=CCN1C(=O)C(CC(=O)O)SC1=Nc1ccc(C)cc1 (stereo unspecified),2.1%,0.0%,?,8.8%,-0.2%,26.6%
COc1ccc(CCn2c(=N)c(C(=O)NCc3ccco3)cc3c(=O)n4ccccc4nc32)cc1OC,nt,nt,nt,?,nt,0.0%
O=C(NC1CCN(C(=O)N2c3ccccc3Sc3ccccc32)CC1)c1ccccc1F,-26.9%,2.94µM*,?,?,-15.4%,-21.5%
COc1ccc(Br)cc1/C=C\C(=O)NCc1cccnc1,-0.5%,-24.4%,6.0%,?,-8.5%,-10.6%
COc1ccc2sc(NC(=O)NC(=O)c3c(Cl)cccc3Cl)nc2c1,-0.3%,10.4µM*,8.28µM*,-17.3%,1.7%,-24.8%
CCOC(=O)c1ccc(N2C(=O)c3n[nH]c(-c4ccco4)c3C2c2cccc([N+](=O)[O-])c2)cc1 (stereo unspecified),4.1%,8.28µM*,57.5%,11.2µM*,?,16.8%
CCCn1nc(C(=O)Nc2nc3ccccc3[nH]2)c2ccccc2c1=O,-4.1%,14.7µM*,?,?,9.9%,40.6%
Cc1cccc2cc(C#N)c(N3CCN(C)CC3)nc12,-10.1%,-10.9%,-0.8%,10µM*,-10.8%,0.2%
COc1ccc(-c2n(Cc3ccccc3)c3ccccc3[n+]2Cc2ccccc2)cc1,-0.3%,0.37µM*,?,?,-0.3%,-8.2%
Cc1ccc(S(=O)(=O)N(CCCO)CC(O)CON=C2c3ccccc3-c3ccccc32)cc1 (stereo unspecified),-31.3%,?,9.28µM*,10µM*,8.8%,-0.2%
N[C@H](Cc1c[nH]c2ccccc12)C(=O)O,nt,4.2%,1.51µM*,nt,nt,nt
Cc1nn(CCCC(=O)Nc2cc(Oc3ccc(F)cc3)cc([N+](=O)[O-])c2)c(C)c1[N+](=O)[O-],-23.8%,3.6%,?,?,14.2%,-24.3%
CC(=O)c1c(C)[nH]c(C(=O)Nc2cc(C)cc(C)c2)c1C,-11.1%,nt,5.86µM*,?,-19.5%,-9.1%
CC(C(=O)NCCc1ccc(Cl)cc1)n1c(=O)c2cccn2c2cccnc21 (stereo unspecified),-28.9%,1.4%,13.2%,11.2µM*,?,-1.9%
CCCCCCn1c(SCC(=O)NC2CCS(=O)(=O)C2)nc2ccccc2c1=O (stereo unspecified),nt,nt,nt,nt,nt,-3.6%
COc1ccccc1NC(=S)N(Cc1ccccc1)Cc1cccs1,-0.5%,19.7%,13.1µM*,8.0%,nt,-7.2%
CC(C)(C)c1ccc(OCCCCCCN2CCNCC2)cc1,nt,nt,nt,7.94µM*,nt,-20.9%

# High-throughput results deposited in PubChem BioAssay by National Center for Advancing Translational Sciences (NCATS).
